Rpn11 inh – Rpn11 (human) deubiquitinase inhibition; inhibition, % at 20 µM; hit rate 0.59% among 360,000; O00487; human 26S proteasome, Ub4-pepOG fluorescence polarization; 20S core pre-blocked with epoxomicin;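 active means inhibition at 20 µM, scaled to each plate's controls, above about 33%, limit read from the data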
TPT1 inh – C. albicans TPT1 enzyme inhibition; inhibition, % at 5 µM; hit rate 0.81% among 300,000; recombinant caTPT1, FP RNA substrate dephosphorylation;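 active means inhibition above the mean of all tested compounds plus 3 SD, set per screening campaign, cut at about 24% in these data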;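 further: plate controls were DMSO alone for no effect and ferristatin control at 100 nM for full effect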
IDE act – activators of human insulin-degrading enzyme in cells | P14735 | HEK cells, FAbeta-B cleavage, fluorescence polarization; 0% vehicle, 100% cell-free pure enzyme wells | activation, % at 5.96 µM | hit rate 0.073% among 340,000;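 active means activation above the mean of all tested compounds plus 3 SD, set per screening campaign, cut at about 17% in these data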
IDE cell inh – cellular human IDE inhibition; P14735; HEK cells, FAbetaB cleavage, fluorescence polarization; inhibition, % at 5.59 µM; hit rate 0.41% among 320,000;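 active means percent inhibition above the average of all tested compounds plus 3 SD, set per screening campaign, cut at about 16% in these data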;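 further: IDE supplied by intact live HEK cells; FP after avidin binding of uncleaved biotin substrate so inhibition keeps polarization high; 0% = DMSO wells and 100% = 60 µM reference IDE inhibitor Ii1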
Calb FLC – C. albicans growth modulation with fluconazole; C. albicans CaCi-2 (fluconazole-resistant clinical isolate) + fluconazole, Alamar Blue growth, 48 h; growth inhibition, % (test concentration not listed); hit rate 0.57% among 300,000;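 active means growth inhibition above about 58% in most replicates, limit read from the data, passing the limit was not always enough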;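 further: all wells also contain fluconazole at 8 µg/ml as a sub-toxic cotreatment; 0% = median of DMSO wells and 100% = median of geldanamycin control wells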
Rin1-Abl PPI inh – inhibitors of human Rin1-Abl protein interaction | TR-FRET Rin1/Abl binding, biochemical | hit rate 0.4% among 360,000 | AID 588664 | inhibition, % at 7.35 µM; in the data active means inhibition above about 5%, passing the limit was not always enough
Target sequence (P00519 whole entry, looked up): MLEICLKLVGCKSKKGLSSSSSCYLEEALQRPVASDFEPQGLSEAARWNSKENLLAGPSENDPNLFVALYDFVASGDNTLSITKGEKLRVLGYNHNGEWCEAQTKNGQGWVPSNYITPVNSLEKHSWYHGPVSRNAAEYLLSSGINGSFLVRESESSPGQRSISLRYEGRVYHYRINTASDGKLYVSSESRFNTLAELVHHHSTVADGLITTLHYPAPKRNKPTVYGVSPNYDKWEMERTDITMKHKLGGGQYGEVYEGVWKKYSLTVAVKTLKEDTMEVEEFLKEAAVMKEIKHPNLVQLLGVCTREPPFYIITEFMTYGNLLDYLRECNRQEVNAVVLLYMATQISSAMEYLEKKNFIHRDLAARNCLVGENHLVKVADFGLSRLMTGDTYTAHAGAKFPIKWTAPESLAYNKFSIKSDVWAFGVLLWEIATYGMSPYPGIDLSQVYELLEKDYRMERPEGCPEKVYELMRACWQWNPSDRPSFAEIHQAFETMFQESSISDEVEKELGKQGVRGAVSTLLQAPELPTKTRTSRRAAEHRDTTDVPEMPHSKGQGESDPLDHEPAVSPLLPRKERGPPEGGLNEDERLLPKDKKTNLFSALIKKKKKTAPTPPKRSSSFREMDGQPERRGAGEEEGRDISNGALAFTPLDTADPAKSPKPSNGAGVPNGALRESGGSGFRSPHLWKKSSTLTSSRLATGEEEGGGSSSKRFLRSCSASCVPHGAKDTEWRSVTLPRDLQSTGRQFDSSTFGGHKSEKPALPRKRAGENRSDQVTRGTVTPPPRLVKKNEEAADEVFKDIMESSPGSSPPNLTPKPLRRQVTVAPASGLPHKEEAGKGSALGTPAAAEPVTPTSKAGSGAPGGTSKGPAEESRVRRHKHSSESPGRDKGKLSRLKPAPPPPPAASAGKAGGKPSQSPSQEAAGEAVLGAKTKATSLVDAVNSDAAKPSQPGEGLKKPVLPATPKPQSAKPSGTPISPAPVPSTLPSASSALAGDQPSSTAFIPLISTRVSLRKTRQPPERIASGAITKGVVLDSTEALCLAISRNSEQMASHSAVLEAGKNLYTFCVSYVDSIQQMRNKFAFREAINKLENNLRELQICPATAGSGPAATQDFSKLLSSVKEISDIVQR
Target sequence (Q13671 whole entry, looked up): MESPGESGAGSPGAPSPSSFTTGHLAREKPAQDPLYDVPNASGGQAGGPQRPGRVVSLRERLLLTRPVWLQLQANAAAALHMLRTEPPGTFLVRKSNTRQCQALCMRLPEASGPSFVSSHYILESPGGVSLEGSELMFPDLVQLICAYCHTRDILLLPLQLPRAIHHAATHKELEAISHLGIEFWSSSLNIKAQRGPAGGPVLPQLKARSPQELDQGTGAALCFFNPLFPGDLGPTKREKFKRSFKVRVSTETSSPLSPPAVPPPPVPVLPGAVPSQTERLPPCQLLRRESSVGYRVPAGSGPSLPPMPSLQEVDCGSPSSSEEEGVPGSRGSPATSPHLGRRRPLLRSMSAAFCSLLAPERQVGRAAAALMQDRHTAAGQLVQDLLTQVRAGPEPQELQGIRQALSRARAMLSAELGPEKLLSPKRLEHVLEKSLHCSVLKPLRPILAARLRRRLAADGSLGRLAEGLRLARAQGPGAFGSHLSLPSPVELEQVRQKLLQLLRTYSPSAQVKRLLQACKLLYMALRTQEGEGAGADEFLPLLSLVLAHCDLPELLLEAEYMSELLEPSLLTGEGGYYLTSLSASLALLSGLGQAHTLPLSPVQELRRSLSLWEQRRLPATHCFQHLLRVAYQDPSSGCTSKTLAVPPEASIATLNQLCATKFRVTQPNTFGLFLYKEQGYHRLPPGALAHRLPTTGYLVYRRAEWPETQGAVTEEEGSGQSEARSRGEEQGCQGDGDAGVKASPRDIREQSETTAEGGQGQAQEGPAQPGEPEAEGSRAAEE
An asterisk follows results filed as active; · = not tested or not shown; ! = not active in a repeat. An excerpt weighted towards active compounds, which were near 2.3% of everything screened.

SMILES | Rpn11 inh | TPT1 inh | IDE act | IDE cell inh | Calb FLC | Rin1-Abl PPI inh
CCOC(=O)C1CCN(C(c2cc3ccc(C)c(C)c3[nH]c2=O)c2nnnn2C2CCCCC2)CC1 (configuration not stated) | 31* | 12 | 1 | 6 | 5 | 7
COc1cc(Cl)c(C)cc1NC(=O)CSc1ccc(NC(C)=O)cc1 | -2 | 4 | -9 | 18* | -17 | 4
COc1cc(/C=N/NC(=O)C(=O)/C=C2\NC3(CCCC3)Cc3ccccc32)ccc1O | 3 | 0 | 6 | -4 | -5 | 1
COC(=O)C[C@H]1c2cc(F)ccc2S(=O)(=O)N1c1ccc(N(C)C)cc1 | 0 | -2 | 4 | 3 | -5 | -2
CC1CCC(C(=O)c2c(O)c3ccccc3oc2=O)CC1 (configuration not stated) | -12 | 2 | 4 | -4 | 108* | -1
Cc1noc(C)c1C(=O)OCC(=O)c1c[nH]c2ccccc12 | 7 | 4 | 2 | 3 | 8 | -4
Cc1c(-n2cc(C(=O)c3cc(F)ccc3O)cc(C#N)c2=O)c(=O)n(-c2ccccc2)n1C | 30 | 4 | -10 | 11 | 19 | 2
O=C(CSc1nnc(-c2ccc(Br)cc2)o1)Nc1cccc2ccccc12 | 0 | -5 | -5 | 8 | 85* | 1
CC#CC(=O)N1CCC(C(=O)Nc2ccc(Oc3ccccc3)nc2)CC1 | 2 | 0 | 2 | -5 | 1 | 2
CCOC(=O)N1C(=O)C2(CCCCC2)N(c2ccccc2Cl)C1=S | -1 | 2 | -2 | -1 | 100* | 2
O=C(c1cnn2c(C(F)(F)F)cc(-c3ccc4c(c3)OCO4)nc12)N1CCCCC1 | -4 | -1 | -6 | 5 | -5 | 3
CCOC(=O)c1c(NC(=O)COC(=O)c2cccc([N+](=O)[O-])c2)sc(C(=O)N(C)C)c1C | 1 | · | · | · | · | 0
O=C(NNC1=C(C(=O)C(F)(F)F)CCC1)c1ccc(Cl)cc1 | -7 | -3 | -3 | 1 | 109* | -5
c1ccc(-c2csc3ncnc(N4CCN(Cc5ccc6c(c5)OCO6)CC4)c23)cc1 | 2 | 0 | -1 | -3 | 6 | 2
C=CCn1cnc2c(c1=O)c1nc3ccccc3nc1n2/N=C/c1cc(OC)c(OC)c(OC)c1 | 1 | 3 | 6 | 2 | -2 | -5
Cc1nc(C(F)(F)F)ccc1C(=O)N1CCC1(C)C(=O)NS(=O)(=O)c1c(C)noc1C (configuration not stated) | -2 | · | · | · | · | -2
Cc1ccc(C(=O)Nc2nc3ccccc3c(=O)s2)cc1 | -2 | 3 | -9 | 5 | 87* | -97
CC1CCCN(C(=O)c2cc(N3C(=O)C4C5CCC(C5)C4C3=O)ccc2Cl)C1 (configuration not stated) | · | 0 | · | -1 | -4 | ·
Cc1ccccc1CNC(=O)c1ccc2nc(N3CCOCC3)sc2c1 | -9 | -1 | 2 | 3 | 15 | 3
COc1cc(CNc2ncnc3c2ncn3[C@H]2CN(Cc3ccc4c(c3)OCO4)C[C@@H](CO)O2)cc(OC)c1OC | 1 | · | · | · | · | 4
Cc1cc(C)cc(-n2nnnc2-c2cn(C)nc2C(F)(F)F)c1 | 4 | -6 | 5 | 5 | -1 | 7.5*
COc1ccc(NC(=S)NCc2ccccc2)c(OC)c1 | -4 | -1 | 5 | 4 | 1 | 1
O=C(N/N=C/c1cc([N+](=O)[O-])ccc1O)C(O)(c1ccccc1)c1ccccc1 | 0 | 2 | 6 | 0 | 98* | -1
Cc1cc(NC(=O)CSc2nnnn2-c2ccc(C)c(Cl)c2)no1 | -5 | -5 | 2 | -2 | 2 | -1
CN1CC2([N+](=O)[O-])CC=C(OCCO)C([N+](=O)[O-])(C1)C2 (configuration not stated) | 2 | -2 | 6 | 4 | 113* | 3
SMILES | Rpn11 inh | TPT1 inh | IDE act | IDE cell inh | Calb FLC | Rin1-Abl PPI inh
C=C(C)CN(CC)C(=O)CN1C(=O)NC2(CCCc3ccccc32)C1=O (configuration not stated) | 2 | -1 | 7 | -3 | -2 | 0
O=C(O)Cc1sc(Nc2ccccc2)nc1-c1ccc(Cl)cc1 | 8 | -3 | 2 | 1 | -22 | 0
Cc1cccc(Cc2nnc(CCC(=O)N3CCCCC3c3nccs3)o2)c1 (configuration not stated) | 3 | 2 | 2 | 4 | 100* | 0
O=C(O)CCCCCn1c(SCC(=O)c2ccc(O)c(O)c2)nc2ccsc2c1=O | -6 | 0 | 6 | -5 | -9 | -3
Cc1ccc(/C=[N+](\[O-])c2ccc(N(C)C)cc2)c2nsnc12 | 7 | · | 5 | · | 97* | -4
O=C(/C=C/c1cccc(Cl)c1)c1nc2ccccc2[nH]1 | 11 | 3 | -8 | 5 | 99* | 0
O=C(N/N=C1\CCCc2ccccc21)c1ccccc1Cl | -9 | 0 | -1 | 6 | 30 | 2
CCN1/C(=C/c2ccc3cc(C)ccc3[n+]2C)Sc2ccc3sccc3c21 | 108* | · | -31 | · | · | -9
COc1cccc(COC(=O)c2cc(=O)[nH]c3ccc(S(=O)(=O)N4CCOCC4)cc23)c1OC | -6 | -3 | 2 | 4 | 2 | -2
COc1ccc(CNC(=O)C(C)OC(=O)CO/N=C(\C)c2ccc3c(c2)OCO3)cc1 (configuration not stated) | 0 | -1 | -1 | 3 | -7 | 5
Cc1scc(C(=O)N/N=C/c2ccc([N+](=O)[O-])o2)c1C | 12 | 1 | -6 | 6 | 90* | 1
CN1C[C@@H]2C(c3ccccc3)C3(c4ccc(C#N)cc4)CC2(C3)[C@H]1c1ccccc1 (some centres not stated) | -6 | -4 | 2 | 3 | -35 | 2
O=C(CSc1nnc(-c2ccccc2F)n1C1CCCCC1)Nc1cc(C(=O)O)ccc1Cl | -1 | · | -2 | 11 | · | 1
Cc1cc(SCC(=O)N/N=C/c2ccc(O)c(O)c2O)c(C)cc1Br | -5 | 5 | -10 | -9 | 107* | 3
CNC[C@H](CC1CCCCC1)NC[C@H](Cc1ccccc1)NCCC12CC3CC(CC(C3)C1)C2 | -12 | 3 | 35* | 1 | 91* | 4
COC(=O)[C@@]12CCCCN1[C@H](c1ccc(-c3ccc(C(C)=O)cc3)c(OC)c1)[C@@H]1C(=O)N(C)C(=O)[C@@H]12 | 1 | 1 | 2 | -5 | 4 | 4
O=C(CCN1C(=O)/C(=C/c2ccccc2)SC1=S)Nc1ccccn1 | 5 | 0 | 0 | -2 | -11 | -1
COc1ccc(NC2CCCN(C(=O)c3ccccc3N3CCOCC3)C2)cc1OC (configuration not stated) | 6 | -5 | 0 | 9 | 9 | 0
COc1cc(CC(=O)Nc2nccs2)cc(OC)c1OC | -3 | 2 | -2 | 3 | 106* | -6
CN1CCN(C(=O)c2cc3sc4ccccc4c3s2)CC1 | 9 | -5 | · | 11 | 4 | -1
COc1ccc(-c2nnc(Nc3nc4c(OC)cccc4s3)o2)c(OC)c1 | 38 | -2 | -19 | 13 | 101* | -1
N#CC1CC(c2ccccc2)=NN1c1ccccc1[N+](=O)[O-] (configuration not stated) | 2 | 1 | 3 | 1 | 85* | 0
O=C(CCCl)N(Cc1nc2ccccc2c(=O)[nH]1)Cc1cccs1 | -7 | 0 | 6 | -2 | 56* | -2
S=c1[nH]nc(-c2ccccc2)n1/N=C/c1cccs1 | -2 | -3 | -4 | 9 | 105* | -4
O=C(CSc1nc(-c2ccccc2)nc2c1Cc1ccccc1O2)Nc1ccc(C(=O)O)cc1 | 51* | · | 3 | · | · | -7

Screening data as filed in PubChem BioAssay.
